{"source": "PubChem BioAssay AID485270", "about": "(The Scripps Research Institute Molecular Screening Center, 2010)", "note": "The campaign covered roughly 330,000 compounds. About 5,800 (1.8%) were called active. This is one part of a sample in which actives are shown more often than they occur. Cut-off read from the data, not from the text of the source: active = inhibition mostly above about 38% (no sharp cut-off); inactive = mostly below about 40%.", "data": [{"target": "Orexin/Hypocretin receptor type 1 (Homo sapiens) (UniProt O43613)", "sequence (O43613 whole entry, looked up)": "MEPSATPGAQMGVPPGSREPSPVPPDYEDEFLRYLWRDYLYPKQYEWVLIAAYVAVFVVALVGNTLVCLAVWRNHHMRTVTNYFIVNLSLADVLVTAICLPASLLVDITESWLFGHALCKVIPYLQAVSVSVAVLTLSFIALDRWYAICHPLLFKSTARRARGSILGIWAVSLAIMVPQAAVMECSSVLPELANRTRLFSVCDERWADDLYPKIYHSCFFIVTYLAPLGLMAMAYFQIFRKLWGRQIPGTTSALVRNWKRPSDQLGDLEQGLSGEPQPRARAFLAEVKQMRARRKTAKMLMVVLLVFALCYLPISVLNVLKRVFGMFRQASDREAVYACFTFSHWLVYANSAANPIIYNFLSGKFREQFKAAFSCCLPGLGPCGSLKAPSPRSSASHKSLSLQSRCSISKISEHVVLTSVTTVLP", "test": "blocks the human orexin 1 receptor (AID 485270);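 note: 0% = agonist challenge alone and 100% = reference antagonist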", "conditions": "OX1R-expressing cells, FRET antagonist read-out; at 6.6 µM; active compounds read high", "values": [{"smiles": "NS(=O)(=O)c1ccc(CNC(=O)c2ccc(Cl)cc2[N+](=O)[O-])cc1", "inhibition": "70.7% (active)"}, {"smiles": "S=C(NC1CCCCC1)NN1CCOCC1", "inhibition": "18.3% (inactive)"}, {"smiles": "O=C(COC(=O)COc1cccc(F)c1)NCC1CCCCC1", "inhibition": "4.71% (inactive)"}, {"smiles": "Cc1cc(NC(=O)CSCC(=O)NC(C)c2ccccc2)no1", "note": "(stereo unspecified)", "inhibition": "-1.97% (inactive)"}, {"smiles": "Cc1ccccc1N1CC(C(=O)Nc2ccc(S(=O)(=O)N3CCCC3)cc2)CC1=O", "note": "(stereo unspecified)", "inhibition": "15.4% (inactive)"}, {"smiles": "CC1(C)C[C@H]2C3=CCC4[C@@]5(C)CC[C@H](O)[C@](C)(CO)C5CC[C@@]4(C)[C@]3(C)C[C@@H](O)[C@@]2(CO)[C@@H](O)[C@@H]1O", "note": "(stereo partly specified)", "inhibition": "6.35% (inactive)"}, {"smiles": "O=C(CCNC(=O)c1ccccc1)Nc1nc2ccccc2s1", "inhibition": "7.04% (inactive)"}, {"smiles": "Cn1nccc1C(=O)NC1CCCc2c1cnn2-c1ccccc1F", "note": "(stereo unspecified)", "inhibition": "26.4% (inactive)"}, {"smiles": "O=C1c2ccccc2C(=O)c2c1cccc2N1CCN(C/C=C/c2ccccc2)CC1", "inhibition": "20.4% (inactive)"}, {"smiles": "CC(C)n1ncc2c(C(=O)Nc3ccc(CC#N)cc3)cc(C3CC3)nc21", "inhibition": "4.43% (inactive)"}, {"smiles": "COc1cc(OC)cc(-c2c(C#Cc3ccsc3)c3cc(-c4ccc(SC)cc4)ccc3n2C)c1", "inhibition": "7.83% (inactive)"}, {"smiles": "O=C(O)c1ccc(NS(=O)(=O)c2cccc3nsnc23)cc1", "inhibition": "27.3% (inactive)"}, {"smiles": "C=CCC[C@H](Cc1ccc(F)cc1)C(=O)OC[C@H](C)NC(=O)[C@H](CC=C)CC(=O)N(CCO)Cc1ccccc1", "inhibition": "17.6% (inactive)"}, {"smiles": "COC(=O)Cn1c2ccc(C)cc2c2nc(C)sc21", "inhibition": "11.6% (inactive)"}, {"smiles": "O=C(CNC(=O)c1ccccc1)Oc1ccc([N+](=O)[O-])cc1", "inhibition": "19.6% (inactive)"}, {"smiles": "O=C(Nc1nnc(-c2ccccc2)o1)c1cccc(S(=O)(=O)N2CCOCC2)c1", "inhibition": "13.1% (inactive)"}, {"smiles": "CCSc1nsc(NC(=O)Nc2cccc(C(C)=O)c2)n1", "inhibition": "84.2% (active)"}, {"smiles": "CC(C)NC(=O)Nc1cccc2c1O[C@@H](CN(C)S(=O)(=O)c1ccc(F)cc1)[C@@H](C)CN([C@H](C)CO)C2=O", "inhibition": "3.93% (inactive)"}, {"smiles": "Cc1ccc(S(=O)(=O)N2[C@@H](c3cccc(Cl)c3)C(C(=O)O)=CC[C@H]2c2ccc(Cl)c(Cl)c2)cc1", "inhibition": "81.4% (active)"}, {"smiles": "CC(=O)c1ccc(NC(=O)CSc2nc3ccccc3c(=O)n2CCCN2CCOCC2)cc1", "inhibition": "3.62% (inactive)"}, {"smiles": "CCOc1ccc(N2CC(C(=O)NCCN3C(=O)S/C(=C\\c4cccnc4)C3=O)CC2=O)cc1", "note": "(stereo unspecified)", "inhibition": "55.7% (active)"}, {"smiles": "Cc1cccc(NC(=O)C2CCCN2S(=O)(=O)c2ccc(F)cc2)c1C", "note": "(stereo unspecified)", "inhibition": "50% (active)"}, {"smiles": "Cc1nc2nc(SCC(=O)c3ccccc3)[nH]c2cc1Br", "inhibition": "9.22% (inactive)"}, {"smiles": "CCOC(=O)C/C(C)=N\\Nc1ccc([N+](=O)[O-])cc1[N+](=O)[O-]", "inhibition": "55.3% (active)"}, {"smiles": "NS(=O)(=O)c1ccc(CCNC(=O)c2ccc([N+](=O)[O-])cc2[N+](=O)[O-])cc1", "inhibition": "138% (active)"}, {"smiles": "CC1Cc2cc(/C(O)=C3\\C(=O)C(=O)N(CCN4CCOCC4)C3c3ccccc3F)ccc2O1", "note": "(stereo unspecified)", "inhibition": "6.48% (inactive)"}, {"smiles": "Cc1sc(NC(=O)c2ccc3ncsc3c2)c(C(N)=O)c1C", "inhibition": "43.8% (active)"}, {"smiles": "CC(OC(=O)c1ccc(Cl)cc1O)C(=O)NCCC1=CCCCC1", "note": "(stereo unspecified)", "inhibition": "5.93% (inactive)"}, {"smiles": "C[C@]12c3[nH]c4ccc(Cl)cc4c3CCN1C(=O)[C@@H](CC(=O)NCCCn1ccnc1)C[C@@H]2C(=O)N1CCOCC1", "inhibition": "14.5% (inactive)"}, {"smiles": "CC1CN(C(=O)c2ccccc2NS(=O)(=O)c2cccc([N+](=O)[O-])c2)CC(C)O1", "note": "(stereo unspecified)", "inhibition": "27.1% (inactive)"}, {"smiles": "COC(=O)[C@]1(Cc2ccccc2)N[C@H](CN(C)S(=O)(=O)c2ccc(OC(F)(F)F)cc2)[C@@H]2C(=O)N(C)C(=O)[C@@H]21", "inhibition": "5.12% (inactive)"}, {"smiles": "Cc1n[nH]c(=O)c2c(NC(=O)CSc3ccccc3F)oc(C)c12", "inhibition": "15.6% (inactive)"}, {"smiles": "CCN(C(=O)CSc1nnnn1-c1ccc(OC)cc1)C1CCS(=O)(=O)C1", "note": "(stereo unspecified)", "inhibition": "8.67% (inactive)"}, {"smiles": "O=C1c2ccccc2C(=O)c2c1cccc2N1CCN(CCO)CC1", "inhibition": "56.4% (active)"}, {"smiles": "CN(C)/N=C/c1cc(Cl)cc([N+](=O)[O-])c1O", "inhibition": "46.4% (inactive)"}, {"smiles": "CC1=NN(c2ccccc2)C(=O)C1C(=O)c1ccc([N+](=O)[O-])cc1", "note": "(stereo unspecified)", "inhibition": "33.4% (inactive)"}, {"smiles": "Cc1cc(C(=O)O)ccc1[N+](=O)[O-]", "inhibition": "1.62% (inactive)"}, {"smiles": "O=C(COc1ccc(F)cc1Br)NCC1COc2ccccc2O1", "note": "(stereo unspecified)", "inhibition": "7.79% (inactive)"}, {"smiles": "C=CC1=C(C(=O)O)N2C(=O)[C@@H](NC(=O)/C(=N\\OCC(=O)O)c3csc(N)n3)[C@H]2SC1", "inhibition": "9.76% (inactive)"}, {"smiles": "COc1cccc(CNS(=O)(=O)c2ccc3c(c2)CC(C)N3C(C)=O)c1", "note": "(stereo unspecified)", "inhibition": "19.3% (inactive)"}, {"smiles": "COc1ccc(CCNC(=O)NS(=O)(=O)c2ccc(C)cc2)cc1OC", "inhibition": "-2.44% (inactive)"}, {"smiles": "O=C(CSc1nc2ccccc2c(=O)n1Cc1ccc(F)cc1)NCC1CCCO1", "note": "(stereo unspecified)", "inhibition": "4.49% (inactive)"}, {"smiles": "Cc1cccc(NC(=O)c2ccc3nsnc3c2)c1C", "inhibition": "34.9% (inactive)"}, {"smiles": "CCN(c1ccccc1)S(=O)(=O)c1ccc(C(=O)Nc2ccccc2OC)cc1", "inhibition": "14% (inactive)"}, {"smiles": "COCC(=O)N1CCc2ccc(NC(=O)c3ccccc3Cl)cc2C1", "inhibition": "-9.22% (inactive)"}, {"smiles": "Cc1cc(C)cc(NC(=O)C(OC(=O)c2ccc(O)cc2)c2ccccc2)c1", "note": "(stereo unspecified)", "inhibition": "9.51% (inactive)"}, {"smiles": "COc1cc(OC)cc(C(=O)NC(C(=O)N2CCC2)C(C)C)c1", "note": "(stereo unspecified)", "inhibition": "4.23% (inactive)"}, {"smiles": "CC1Sc2ccc(C(=O)NCc3ccccc3Cl)cc2NC1=O", "note": "(stereo unspecified)", "inhibition": "1.56% (inactive)"}, {"smiles": "CCCCOC(=O)CCCc1ccc([N+](=O)[O-])cc1[N+](=O)[O-]", "inhibition": "18.3% (inactive)"}, {"smiles": "Cc1onc(NC(=O)c2ccc([N+](=O)[O-])o2)c1Br", "inhibition": "33.4% (inactive)"}, {"smiles": "Cc1ccc(C(=O)Nc2ccn(C)n2)cc1", "inhibition": "-1.37% (inactive)"}, {"smiles": "Cc1cccc(-c2nc3ccc(C(=O)NCCN4CCN(C)CC4)cc3nc2-c2cccc(C)c2)c1", "inhibition": "17.7% (inactive)"}, {"smiles": "COc1cc(NC(=O)Nc2ccc(C)cc2)cc([N+](=O)[O-])c1", "inhibition": "45.8% (active)"}, {"smiles": "O=C(Nc1cccc(Br)c1)c1ccc2snnc2c1", "inhibition": "28.6% (inactive)"}, {"smiles": "Cc1cccc(NC(=O)C2CCCN(C(=O)Nc3ccc(F)cc3)C2)c1C", "note": "(stereo unspecified)", "inhibition": "21.2% (inactive)"}, {"smiles": "COc1ccc(C(=O)O)cc1S(=O)(=O)NC1CCN(Cc2ccccc2)CC1", "inhibition": "2.69% (inactive)"}, {"smiles": "COc1cc(SC#N)ccc1N=Cc1c(C)[nH]n(-c2ccc(C)cc2)c1=O", "inhibition": "14.1% (inactive)"}, {"smiles": "CCC(CO)Oc1cc(NCc2ccccc2)c2ncn(C3CCCC3)c2c1", "note": "(stereo unspecified)", "inhibition": "12.8% (inactive)"}, {"smiles": "CC1(C(=O)N/N=C/c2cc3c(cc2Br)OCO3)CC1(Br)Br", "note": "(stereo unspecified)", "inhibition": "26.7% (inactive)"}, {"smiles": "CCOc1cc(/C=N/NC(=O)c2cccc(S(=O)(=O)N3CCOCC3)c2)ccc1OCC(=O)N(C)C", "inhibition": "10% (inactive)"}, {"smiles": "COC(=O)CNC(=O)c1ccc2c(c1)S(=O)(=O)c1ccccc1C2=O", "inhibition": "172% (active)"}, {"smiles": "O=C1CN(C(=O)COC(=O)/C=C/c2ccc(F)cc2)c2ccccc2N1", "inhibition": "6.47% (inactive)"}, {"smiles": "CC(C)c1nnc(NC(=O)C2CCCN2S(=O)(=O)c2ccc(Cl)cc2)s1", "note": "(stereo unspecified)", "inhibition": "39.3% (inactive)"}, {"smiles": "N#CC(=C1SC=CS1)c1nc(-c2ccccc2)cs1", "inhibition": "105% (active)"}, {"smiles": "O=C(COC(=O)c1cc[n+]([O-])cc1)Nc1ccc(Cl)c(C(F)(F)F)c1", "inhibition": "8.49% (inactive)"}, {"smiles": "COc1ccc(C(=O)NCC(=O)N/N=C/c2ccc([N+](=O)[O-])o2)cc1OC", "inhibition": "40% (inactive)"}, {"smiles": "O=C1c2ccccc2C(=O)N1c1cccc2ccccc12", "inhibition": "17% (inactive)"}, {"smiles": "CCCCNC(=O)CN1C(=O)NC(Cc2ccccc2)(Cc2ccccc2)C1=O", "inhibition": "28.3% (inactive)"}, {"smiles": "NS(=O)(=O)c1ccc(CCNC(=O)c2ccc(Cl)cc2[N+](=O)[O-])cc1", "inhibition": "26.8% (inactive)"}, {"smiles": "COc1ccc2nc3n(c(=O)c2c1)-c1cc(C)ccc1C(=O)NC3Cc1ccc(O)cc1", "note": "(stereo unspecified)", "inhibition": "4.12% (inactive)"}, {"smiles": "CCOCCCNc1nc(-c2ccccc2)nc2ccccc12", "inhibition": "13.2% (inactive)"}, {"smiles": "CSc1ccccc1OCc1cc(C(=O)N2C[C@H]3CC[C@H]2C3)no1", "inhibition": "38.3% (inactive)"}, {"smiles": "O=C(CN1C(=O)NC(Cc2ccccc2)(Cc2ccccc2)C1=O)NCC1CCCCC1", "inhibition": "42.4% (active)"}, {"smiles": "Cc1cc(C)c(C#N)c(SCc2[nH]nc3c2C(c2ccccc2)C(C#N)=C(N)O3)n1", "note": "(stereo unspecified)", "inhibition": "60.2% (active)"}, {"smiles": "Cc1cc(NC(=O)CSc2nnnn2-c2ccc(F)cc2)no1", "inhibition": "10.1% (inactive)"}, {"smiles": "Cc1ccc(NC(=O)CN2CCC(C(N)=O)CC2)cc1[N+](=O)[O-]", "inhibition": "50.4% (active)"}, {"smiles": "CC(=NNC(=O)c1ccc2nc[nH]c2c1)c1ccc(Br)cc1", "inhibition": "4.88% (inactive)"}, {"smiles": "O=C(CN1C(=O)c2ccc([N+](=O)[O-])cc2C1=O)Nc1nnc(C2CC2)s1", "inhibition": "21.3% (inactive)"}, {"smiles": "CC1CCCCC12NC(=O)N(CC(=O)N1CCN(c3ccccc3)CC1)C2=O", "note": "(stereo unspecified)", "inhibition": "-1.13% (inactive)"}, {"smiles": "CC1CCCCC1NCC(=O)Nc1ccccc1C(=O)Nc1ccccc1", "note": "(stereo unspecified)", "inhibition": "7.92% (inactive)"}, {"smiles": "O=C(CN1C(=O)c2cccc3cccc(c23)C1=O)N1CCCCC1", "inhibition": "79.7% (active)"}, {"smiles": "Nc1c(-c2ccc(F)cc2)cnc2ncnn12", "inhibition": "7.26% (inactive)"}, {"smiles": "COc1ccc(-c2csc3nc(-c4ccccc4F)oc(=O)c23)cc1OC", "inhibition": "46.9% (active)"}, {"smiles": "O=C(CC1CCCCC1)NCc1ccccc1", "inhibition": "7.66% (inactive)"}, {"smiles": "Cc1cccc(OCC(=O)OCC(=O)Nc2ccc(Cl)cn2)c1", "inhibition": "4.09% (inactive)"}, {"smiles": "Cc1ccc(S(=O)(=O)N2CCN(C(=O)CN3C(=O)NC(C)(c4ccc(Cl)cc4)C3=O)CC2)c(C)c1", "note": "(stereo unspecified)", "inhibition": "4.7% (inactive)"}]}]}
